In PubChem BioAssay AID540333 (Southern Research Specialized Biocontainment Screening …, 2011) one finds CPE inhibition data, which are given here for 57 compounds.

Molecules are shown by their SMILES. In all, about 10,000 compounds went through this assay and about 320 (3.2%) were called active. This is one part of a sample in which actives are shown more often than they occur. Values without a mark were called inactive. Rule as the data show it: active = CPE inhibition mostly above about 9.1% (no sharp cut-off); inactive = mostly below about 7.2%.

This experiment is described as follows: Dengue virus cytopathic effect inhibitors, cell-based, CPE readout, HTS (AID 540333). To be noted: Dengue virus CPE inhibition in host cells, at 20 µM; hits give high values. (Damage to the host cells serves as the signal in cytopathic effect assays.)
`O=C(O)CCCCCN1C(=O)/C(=C\c2ccncc2)SC1=S`: the CPE inhibition was 14.8% (active).
As for `COc1ccc2c(c1)[C@H]1[C@H](CO2)[C@H](c2ccccc2)[C@]2(C)C(=O)Nc3cc(Cl)ccc3C(=O)N12`, the figure is 11%; as for `O=[N+]([O-])c1ccc(CSc2nnc(Cc3ccccc3)n2-c2ccc(F)cc2)cc1`, 3.26%.
As for `C=CCOC(=O)C1=C[C@@H](c2ccc(C(F)(F)F)cc2)C[C@@H](OCCCCO)O1`, the figure is 0.15%; as for `CCN(Cc1ccccc1)C(=O)C1CCN(CC2CC=CCC2)CC1` (configuration not stated), “inactive”.
For `CC(C)CC(=O)NC1(C(F)(F)F)C(=O)N(CC(C)C)C2=C1C(=O)CC(C)(C)C2` (configuration not stated), the CPE inhibition result is “inactive”.
As for `O=S(=O)(NCCCc1ccccc1)c1cccc2nsnc12`, the figure is 0.135%.
As for `CN(CC(=O)Nc1ccc(S(=O)(=O)N2CCCC2)cc1)Cc1ccc(Cl)cc1`, the figure is 0.055%.
Next, `CC(C)(C)NC(=O)c1ccc2c(c1)C1C3CCC(C3)C1C(c1ccccc1)N2` (configuration not stated): 15.9% (active); `COc1ccc(-c2c(-c3cc(OC)cc(OC)c3)n(C)c3ccc(-c4cccc5[nH]ccc45)cc23)cc1`: 3.95%; `O=S(=O)(/N=C(/Nc1ccccn1)c1ccc(Cl)cc1)c1ccc(Cl)cc1`: 0.025%.
As for `CCn1c(SCc2nc3scc(-c4ccccc4)c3c(=O)[nH]2)nnc1-c1cccs1`, the CPE inhibition result is “inactive”.
For the compound `CN(C)c1ccc(/C=C2\SC(=O)N(CC(O)Cn3c4ccccc4c4ccccc43)C2=O)cc1` (configuration not stated), the CPE inhibition was 2.39%.
As for `Cc1cccc(N2CCN(C(=S)NCc3ccco3)CC2)c1C`, the CPE inhibition is 0.45%.
Next, `O=C1CCCc2[nH]c3cccc(/C(=C/c4ccccc4)c4ccccc4)c3c21`: 22.5% (active); `COc1cc(NC(=S)NC(=O)CC(C)C)ccc1NC(=O)c1cc2ccccc2o1`: 0.02%; `CCOC(=O)c1sc(N/N=C/c2ccccc2)nc1C`: 0.925%.
As for `Cc1onc(-c2c(F)cccc2Cl)c1C(=O)NC(=S)NCc1cccnc1`, the entry is “inactive”; as for `CC(=O)NS(=O)(=O)c1cccnc1Nc1cccc(Cl)c1C`, 1.49%.
`Cc1cc(C)cc(NC(=O)CSc2nc3c(oc4ccccc43)c(=O)n2-c2ccccc2)c1`: the CPE inhibition was 0.68%.
In the case of `COc1ccc2[nH]c(O)c(N=NC(=N)N)c2c1`, the CPE inhibition was 0.45%.
As for `CSc1sc(C)cc1/C=N/O`, the CPE inhibition entry is “inactive”.
Next, `CCCSc1nnc(CNC(=O)C23CC4CC(CC(C4)C2)C3)n1Cc1ccccc1`: 7.14%; `COc1cc(OC)cc(-c2c(-c3cccs3)c3cc(-c4cccc5[nH]ccc45)ccc3n2C)c1`: 11.7% (active); `O=C(/C=C/c1ccc(-c2ccccc2[N+](=O)[O-])o1)c1ccccc1`: 3.25%.
`COc1cc(NC(=O)COC(=O)CC(C)(C)C)c(C)cc1[N+](=O)[O-]`: the CPE inhibition was 0.185%.
Next, `COC(=O)C1=C(C)N(Cc2ccccc2)C(=O)N[C@H]1c1cccc(F)c1`: 0.125%; `COc1ccc(C)cc1NCC(=O)Nc1ccc(C(C)(C)C)cc1`: 15.4% (active); `CC1=NN(c2ccccc2)C(=O)/C1=C\c1cc(C)n(-c2ccccc2)c1C`: 1.6%.
As for `CC(C)CC(NC(=O)c1ccc(Cl)cc1)C(=O)OCc1cc([N+](=O)[O-])cc2c1OCOC2` (configuration not stated), the figure is 1.44%; as for `COc1cc(NS(=O)(=O)c2ccc(Cl)cc2)c(C(=O)O)cc1OC`, 0.06%.
For `CC(C)c1ccccc1NC1=CC(=O)CC(C)(C)C1`, the CPE inhibition is 1.06%.
As for `CN(c1cccc(NC(=O)CN(c2cccc(Cl)c2)S(=O)(=O)c2ccc(Cl)cc2)c1)S(C)(=O)=O`, the figure is 11.8% (active); as for `O=C(Nc1ccc(F)cc1)C(c1ccccc1)N1CCN(S(=O)(=O)c2ccc3ccccc3c2)CC1` (configuration not stated), 2%.
As to `Cc1cccc(C(O)(C(=O)NNc2ccc3ccccc3n2)c2cccc(C)c2)c1`, the CPE inhibition entry is “inactive”.
Regarding `COCCCNC(=O)c1cccc2c(=O)c(C)c(-c3ccccc3)oc12`, the CPE inhibition was 0.515%.
Next, `Cc1ccc(-n2[nH]c3c4c(ccc3c2=O)C(=O)c2ccccc2C4=O)cc1`: 17% (active); `CCNC(=S)N1CCN(CC(=O)Nc2ccc(Br)cc2)CC1`: 2.06%.
As for `S=C(Nc1ccccc1Cl)N1CCN(Cc2ccccc2)CC1`, the figure is 0.465%; as for `CCOc1ccccc1NC(=O)c1cc(C(=O)c2cc(OC)ccc2O)coc1=N`, “inactive”.
As for `COc1cccc(C(C)NC(=O)c2c(F)cccc2Cl)c1` (configuration not stated), the figure is 0.965%; as for `O=C(N=Nc1c(O)n(Cc2ccccc2)c2ccccc12)c1ccc(O)cc1`, 16.3% (active); as for `C/C(=N\Nc1ccc([N+](=O)[O-])cc1)c1ccc(-n2nncc2C)cc1`, “inactive”.
`COc1cccc(-c2ncc3ccccc3c2CO)c1`: the CPE inhibition result was “inactive”.
With `Cc1ccc(-c2nc(N)sc2CC(=O)OCC(=O)NCC2CCCO2)cc1` (configuration not stated), the CPE inhibition result is “inactive”.
As for `Cc1cccc2cc(C3CC(c4ccco4)=NN3C(=O)CCC(=O)O)c(Cl)nc12` (configuration not stated), the entry is “inactive”; as for `CCOC(=O)c1cccc(C2=CC(=O)C[C@H](c3ccc(OC)cc3)C2)c1`, 11.8% (active).
Next, `COC(=O)c1ccccc1NC(=S)N(Cc1ccc2c(c1)OCO2)Cc1cc2cc(OC)ccc2[nH]c1=O`: 3.25%.
As for `O=C(COC(=O)C12CC3CC(CC(C3)C1)C2)Nc1ccc([N+](=O)[O-])cc1Br`, the entry is “inactive”.
Consider `COC(=O)c1ccc(CNC(=O)COC(=O)CC23CC4CC(CC(Br)(C4)C2)C3)cc1`, for which the CPE inhibition result is “inactive”.
As for `O=C(CNc1cccc(C(F)(F)F)c1)N/N=C/c1cccc(Br)c1`, the CPE inhibition is 9% (active).
In the case of `CCn1c(SCC(=O)N/N=C/c2c[nH]c3ccccc23)nnc1-c1ccc(Cl)cc1`, the CPE inhibition is 1.47%.
As for `O=C(O)CCCCCn1c(O)c(C=C2N=c3ccccc3=N2)sc1=S`, the figure is 11.8% (active); as for `CCOc1cc(/C=C2\C(=O)N(CCc3ccc(OC)c(OC)c3)C(C)=C2C(=O)OC)ccc1O`, 2.62%.
As for `Cc1ccc(S(=O)(=O)c2cc(OC(=O)c3ccco3)ccc2OC(=O)c2ccco2)cc1`, the figure is 0.235%.
Next, `CC(C)CNC(=O)c1ccccc1NC(=O)/C=C/c1cccc([N+](=O)[O-])c1`: “inactive”.
On to `COC(=O)CN1C(c2ccc(OC)cc2)=Nc2ccc(Cl)cc2C1c1ccccc1` (configuration not stated), for which the CPE inhibition is 7.85%.
